The full data set covers some 8,800 targets. This sample favours those with a hit. About 0.5% of all pairs of compound and target were hits. Values without a mark were called inactive.
What was measured:
Assay in all cases: log2 fold change, soluble protein after heating vs DMSO (PISA); higher = thermal stabilisation; K562 lysate, 10 uM; active = over 0.2 and 3.5 SD of the protein, either way, in both replicates (recomputed)
[1] = compound: C#Cc1cccc(Nc2ncnc3cc(OCCOC)c(OCCOC)cc23)c1 [erlotinib]
Method in brief: (§1)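 Log-two fold change in thermal stability relative to solvent controls is reported from duplicates. For each sample, crude K562 extract from dounce-homogenised pellets in PBS pH 7.4 with 1 mM MgCl2, at 1 mg/mL protein, was treated with 10 μM compound for 30 min. Aliquots heated for 3 min across 48°C-58°C were pooled, brought to 0.5% NP-40 at 4°C and cleared at 21,000xg for 90 min. The supernatant was quantified by TMTpro 16plex LC-MS/MS with channel sums equalised.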

[2] = compound: C/C(=N\NC(=O)C1=CC(=CC=C1)S(=O)(=O)N2CCOCC2)/C3=C(C=CC(=C3)Cl)O
Method in brief: as §1

[3] = compound: C1=CC(=CC=C1C2=NC3=C(N2)C=C(C=C3)C(=O)N)OC4=CC=C(C=C4)Cl
Method in brief: as §1

[4] = compound: C1=CC2=C(C=CC(=C2)/C=C\3/C(=O)NC(=NCC4=CC=CS4)S3)N=C1
Method in brief: as §1

[5] = compound: C1=CC2=NC=CN=C2C=C1/C=C/3\C(=O)NC(=O)S3
Method in brief: as §1

[6] = compound: C1=CC=C(C=C1)C2=NC(=C(N2)C3=CC=NC=C3)C4=CC(=C(C=C4)Cl)O
Method in brief: as §1

[7] = compound: C1=CC=C2C(=C1)C3=NNC4=CC=CC(=C43)C2=O
Method in brief: as §1

[8] = compound: C1CCN(C1)C(=O)NC2=CC=CC(=C2)NC3=NC=C(C(=N3)NCCC4=CN=CN4)Br
Method in brief: as §1

[9] = compound: C1CN(CCC1(CC2=CC=C(C=C2)Cl)N)C3=NC=NC4=C3C=CN4
Method in brief: as §1

[10] = compound: C1COCCN1CCN2C3=CC=CC=C3N=C2NC(=O)C4=CC(=CC=C4)[N+](=O)[O-] [IRAK-1-4 Inhibitor I]
Method in brief: as §1

Chain of UniProt Q9UP83 (Q9UP83 whole entry, looked up): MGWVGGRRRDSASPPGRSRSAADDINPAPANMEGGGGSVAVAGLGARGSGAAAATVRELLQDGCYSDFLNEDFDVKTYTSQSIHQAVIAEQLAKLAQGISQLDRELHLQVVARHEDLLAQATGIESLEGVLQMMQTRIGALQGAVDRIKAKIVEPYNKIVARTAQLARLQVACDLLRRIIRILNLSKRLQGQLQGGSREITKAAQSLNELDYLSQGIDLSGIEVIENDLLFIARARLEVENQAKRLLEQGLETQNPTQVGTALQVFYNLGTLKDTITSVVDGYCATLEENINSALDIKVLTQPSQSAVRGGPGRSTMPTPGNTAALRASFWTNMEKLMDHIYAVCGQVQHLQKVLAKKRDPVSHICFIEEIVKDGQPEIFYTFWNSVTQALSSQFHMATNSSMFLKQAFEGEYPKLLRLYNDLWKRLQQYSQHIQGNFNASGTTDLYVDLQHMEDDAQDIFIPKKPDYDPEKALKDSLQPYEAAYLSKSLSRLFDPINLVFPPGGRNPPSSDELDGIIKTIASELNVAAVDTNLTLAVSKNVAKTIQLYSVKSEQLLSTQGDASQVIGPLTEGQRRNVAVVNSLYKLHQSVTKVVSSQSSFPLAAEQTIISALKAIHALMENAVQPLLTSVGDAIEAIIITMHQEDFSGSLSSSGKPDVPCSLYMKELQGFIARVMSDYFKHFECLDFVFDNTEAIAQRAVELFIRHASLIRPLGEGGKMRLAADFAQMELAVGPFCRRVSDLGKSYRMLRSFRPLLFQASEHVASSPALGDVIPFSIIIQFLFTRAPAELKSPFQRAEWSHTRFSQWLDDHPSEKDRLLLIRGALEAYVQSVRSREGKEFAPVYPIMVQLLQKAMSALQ
Chain of UniProt P19784 (P19784 whole entry, looked up): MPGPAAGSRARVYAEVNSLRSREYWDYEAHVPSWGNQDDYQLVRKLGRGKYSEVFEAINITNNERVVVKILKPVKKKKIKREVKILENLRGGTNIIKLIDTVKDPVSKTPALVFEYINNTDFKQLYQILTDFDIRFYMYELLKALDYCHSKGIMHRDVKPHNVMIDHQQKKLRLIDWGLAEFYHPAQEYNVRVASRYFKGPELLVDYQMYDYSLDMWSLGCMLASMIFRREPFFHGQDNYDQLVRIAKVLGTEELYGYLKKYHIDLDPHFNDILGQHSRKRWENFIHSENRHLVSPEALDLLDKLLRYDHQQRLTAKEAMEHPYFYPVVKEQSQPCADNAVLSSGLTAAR
Chain of UniProt Q9UHD1 (Q9UHD1 whole entry, looked up): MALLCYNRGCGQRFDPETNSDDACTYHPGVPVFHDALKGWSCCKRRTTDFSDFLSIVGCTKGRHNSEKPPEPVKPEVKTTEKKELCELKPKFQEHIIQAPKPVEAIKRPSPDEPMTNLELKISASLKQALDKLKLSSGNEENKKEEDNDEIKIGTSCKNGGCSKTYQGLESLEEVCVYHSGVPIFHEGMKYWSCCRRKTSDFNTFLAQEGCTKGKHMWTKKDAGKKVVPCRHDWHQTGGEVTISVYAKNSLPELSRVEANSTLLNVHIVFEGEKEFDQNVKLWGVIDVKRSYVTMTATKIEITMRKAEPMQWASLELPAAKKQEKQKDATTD
Chain of UniProt O60610 (O60610 whole entry, looked up): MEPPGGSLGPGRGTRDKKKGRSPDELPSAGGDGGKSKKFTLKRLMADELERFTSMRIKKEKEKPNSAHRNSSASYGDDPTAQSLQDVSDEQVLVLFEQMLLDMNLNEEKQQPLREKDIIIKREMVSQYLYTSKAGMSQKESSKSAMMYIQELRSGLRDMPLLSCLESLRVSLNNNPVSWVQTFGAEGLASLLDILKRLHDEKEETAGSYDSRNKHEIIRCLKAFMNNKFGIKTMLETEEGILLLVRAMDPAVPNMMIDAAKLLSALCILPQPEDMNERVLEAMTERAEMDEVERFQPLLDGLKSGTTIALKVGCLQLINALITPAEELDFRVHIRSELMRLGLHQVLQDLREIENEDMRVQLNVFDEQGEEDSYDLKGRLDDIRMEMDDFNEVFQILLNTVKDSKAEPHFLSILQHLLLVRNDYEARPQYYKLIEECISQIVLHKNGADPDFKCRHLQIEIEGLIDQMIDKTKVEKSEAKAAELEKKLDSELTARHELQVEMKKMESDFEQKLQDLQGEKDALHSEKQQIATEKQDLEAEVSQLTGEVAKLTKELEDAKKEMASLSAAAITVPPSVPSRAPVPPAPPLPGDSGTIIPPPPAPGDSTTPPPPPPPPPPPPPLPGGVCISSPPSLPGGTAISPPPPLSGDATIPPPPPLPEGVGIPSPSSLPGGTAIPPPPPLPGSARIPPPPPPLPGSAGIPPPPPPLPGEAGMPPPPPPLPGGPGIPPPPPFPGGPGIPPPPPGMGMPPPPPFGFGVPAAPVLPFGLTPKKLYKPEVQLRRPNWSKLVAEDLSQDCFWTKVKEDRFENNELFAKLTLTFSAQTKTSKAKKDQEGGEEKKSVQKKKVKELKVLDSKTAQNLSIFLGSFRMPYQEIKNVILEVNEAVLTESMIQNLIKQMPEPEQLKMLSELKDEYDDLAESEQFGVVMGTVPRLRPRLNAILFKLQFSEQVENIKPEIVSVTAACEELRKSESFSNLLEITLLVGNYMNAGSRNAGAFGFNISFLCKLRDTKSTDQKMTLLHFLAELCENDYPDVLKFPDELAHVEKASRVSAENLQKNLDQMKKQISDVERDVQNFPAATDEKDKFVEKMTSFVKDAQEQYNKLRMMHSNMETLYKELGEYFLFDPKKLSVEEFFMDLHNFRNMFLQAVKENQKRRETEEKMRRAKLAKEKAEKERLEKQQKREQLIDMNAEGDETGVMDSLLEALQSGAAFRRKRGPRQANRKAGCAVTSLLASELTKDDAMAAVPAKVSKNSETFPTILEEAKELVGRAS
Chain of UniProt O15111 (O15111 whole entry, looked up): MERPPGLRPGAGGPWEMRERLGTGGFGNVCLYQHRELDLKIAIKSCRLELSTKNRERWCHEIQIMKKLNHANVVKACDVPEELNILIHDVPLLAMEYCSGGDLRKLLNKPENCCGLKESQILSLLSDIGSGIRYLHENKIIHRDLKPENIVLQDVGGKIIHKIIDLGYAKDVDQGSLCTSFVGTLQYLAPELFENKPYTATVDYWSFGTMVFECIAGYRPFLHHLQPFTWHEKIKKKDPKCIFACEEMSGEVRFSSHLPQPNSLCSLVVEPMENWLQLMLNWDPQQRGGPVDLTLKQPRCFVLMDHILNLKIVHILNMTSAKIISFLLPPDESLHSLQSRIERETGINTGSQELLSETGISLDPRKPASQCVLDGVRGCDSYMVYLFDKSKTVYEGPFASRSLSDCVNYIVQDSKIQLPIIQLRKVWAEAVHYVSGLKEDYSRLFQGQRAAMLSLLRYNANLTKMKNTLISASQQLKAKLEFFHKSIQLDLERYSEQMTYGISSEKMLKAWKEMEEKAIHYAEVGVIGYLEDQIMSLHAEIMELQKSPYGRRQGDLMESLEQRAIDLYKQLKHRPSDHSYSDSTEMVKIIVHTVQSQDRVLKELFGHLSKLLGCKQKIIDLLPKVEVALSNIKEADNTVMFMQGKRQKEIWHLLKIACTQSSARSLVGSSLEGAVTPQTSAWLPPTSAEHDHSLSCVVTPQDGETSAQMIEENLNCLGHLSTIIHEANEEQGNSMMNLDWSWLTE
Chain of UniProt Q9Y6M4 (Q9Y6M4 whole entry, looked up): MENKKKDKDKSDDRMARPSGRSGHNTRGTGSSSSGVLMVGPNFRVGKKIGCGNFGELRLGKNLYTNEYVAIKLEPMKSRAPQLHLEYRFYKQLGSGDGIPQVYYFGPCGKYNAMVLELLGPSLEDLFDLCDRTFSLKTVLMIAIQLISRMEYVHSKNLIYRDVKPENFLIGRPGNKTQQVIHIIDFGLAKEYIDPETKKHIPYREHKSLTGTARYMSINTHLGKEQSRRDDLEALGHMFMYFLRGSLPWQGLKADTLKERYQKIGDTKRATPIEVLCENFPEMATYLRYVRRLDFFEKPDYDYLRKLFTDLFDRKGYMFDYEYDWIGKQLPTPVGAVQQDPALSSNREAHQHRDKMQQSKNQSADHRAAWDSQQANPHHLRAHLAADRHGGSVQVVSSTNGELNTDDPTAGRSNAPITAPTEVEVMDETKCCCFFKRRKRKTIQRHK
Chain of UniProt Q96EP1 (Q96EP1 whole entry, looked up): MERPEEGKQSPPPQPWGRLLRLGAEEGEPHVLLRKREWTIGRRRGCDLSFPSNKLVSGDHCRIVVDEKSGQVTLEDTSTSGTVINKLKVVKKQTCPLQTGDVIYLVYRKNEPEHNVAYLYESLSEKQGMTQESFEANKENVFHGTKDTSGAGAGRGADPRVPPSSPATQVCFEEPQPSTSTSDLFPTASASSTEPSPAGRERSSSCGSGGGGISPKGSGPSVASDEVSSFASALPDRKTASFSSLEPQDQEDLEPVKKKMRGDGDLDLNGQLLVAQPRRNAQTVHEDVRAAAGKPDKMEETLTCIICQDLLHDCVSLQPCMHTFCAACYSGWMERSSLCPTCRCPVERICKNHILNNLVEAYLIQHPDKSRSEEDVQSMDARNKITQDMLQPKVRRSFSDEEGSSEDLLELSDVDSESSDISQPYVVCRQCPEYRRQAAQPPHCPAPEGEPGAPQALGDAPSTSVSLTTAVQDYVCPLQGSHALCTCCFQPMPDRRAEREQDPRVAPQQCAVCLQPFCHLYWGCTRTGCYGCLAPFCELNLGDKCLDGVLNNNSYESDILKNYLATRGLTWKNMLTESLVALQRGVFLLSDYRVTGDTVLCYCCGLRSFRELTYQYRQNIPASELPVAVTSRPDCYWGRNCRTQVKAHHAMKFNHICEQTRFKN
Chain of UniProt P67870 (P67870 whole entry, looked up): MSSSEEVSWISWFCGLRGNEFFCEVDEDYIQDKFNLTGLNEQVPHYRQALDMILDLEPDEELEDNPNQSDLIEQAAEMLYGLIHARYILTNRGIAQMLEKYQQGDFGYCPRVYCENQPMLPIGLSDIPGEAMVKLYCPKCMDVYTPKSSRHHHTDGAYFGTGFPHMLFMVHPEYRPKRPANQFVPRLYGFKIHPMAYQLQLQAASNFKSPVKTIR
Chain of UniProt P24311 (P24311 whole entry, looked up): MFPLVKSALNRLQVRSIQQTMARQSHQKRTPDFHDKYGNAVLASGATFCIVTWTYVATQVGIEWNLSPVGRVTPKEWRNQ

| Target | log2 fold change [1] | log2 fold change [2] | log2 fold change [3] | log2 fold change [4] | log2 fold change [5] | log2 fold change [6] | log2 fold change [7] | log2 fold change [8] | log2 fold change [9] | log2 fold change [10] |
| --- | --- | --- | --- | --- | --- | --- | --- | --- | --- | --- |
| DDB2 (UniProt Q92466) | -0.007 | -0.028 | 0.07 | 0.052 | 0.064 | -0.024 | 0 | -0.075 | -0.041 | 0.026 |
| CMPK2 (UniProt Q5EBM0) | -0.019 | 0.07 | 0.006 | -0.035 | -0.016 | 0.004 | -0.038 | -0.03 | 0.031 | 0.024 |
| CLCN3 isoform 2 (UniProt P51790) | 0.003 | 0.083 | -0.061 | -0.005 | -0.004 | -0.042 | 0.013 | -0.032 | 0.029 | 0.068 |
| DLD (UniProt P09622) | 0.014 | 0 | 0.022 | -0.01 | 0.025 | 0.004 | 0.007 | 0.008 | 0.006 | 0.026 |
| DNAJC1 (UniProt Q96KC8) | -0.018 | -0.011 | -0.159 | -0.053 | 0.032 | -0.044 | -0.039 | -0.011 | 0.017 | 0.013 |
| CTPS2 (UniProt Q9NRF8) | -0.009 | -0.008 | -0.016 | -0.01 | 0.01 | -0.008 | 0 | -0.021 | -0.015 | -0.006 |
| CHORDC1 (UniProt Q9UHD1) | 0.015 | 0.007 | 0.017 | 0.001 | 0.004 | 0.002 | 0.005 | -0.007 | 0.015 | -0.016 |
| CHMP4A isoform 2 (UniProt Q9BY43) | -0.046 | 0.008 | 0.018 | -0.01 | -0.018 | 0.021 | 0.033 | 0.014 | -0.007 | -0.016 |
| CSNK2A2 (UniProt P19784) | 0 | -0.209 | -0.015 | 0.383 | 0.699 (active) | 0.032 | 0.375 | 0.277 | 0.024 | 0.022 |
| CHUK (UniProt O15111) | -0.005 | 0.114 | -0.076 | 0.01 | -0.019 | 0.022 | 0.015 | -0.002 | -0.002 | -0.044 |
| DIAPH1 (UniProt O60610) | -0.004 | -0.006 | 0.002 | 0.007 | -0.002 | -0.001 | -0.006 | -0.01 | -0.001 | -0.007 |
| CORO7 isoform 3 (UniProt P57737) | 0.035 | -0.009 | -0.079 | 0.013 | 0 | 0.016 | -0.016 | 0.009 | 0.026 | -0.04 |
| CSNK1G3 (UniProt Q9Y6M4) | -0.115 | -0.018 | 0.097 | 0.149 | 0.073 | -0.043 | 0.234 | 0.018 | 0.079 | 0.022 |
| COASY isoform 2 (UniProt Q13057) | 0.006 | -0.049 | -0.044 | -0.007 | 0.022 | -0.018 | -0.05 | -0.019 | 0.024 | -0.019 |
| DIAPH3 (UniProt Q9NSV4) | 0.042 | 0.07 | -0.022 | 0.05 | 0.074 | 0.045 | -0.066 | -0.04 | -0.082 | -0.041 |
| DMXL1 (UniProt Q9Y485) | 0.006 | 0.016 | -0.015 | -0.017 | -0.024 | -0.008 | -0.026 | -0.013 | -0.001 | 0.016 |

| Target | log2 fold change [1] | log2 fold change [2] | log2 fold change [3] | log2 fold change [4] | log2 fold change [5] | log2 fold change [6] | log2 fold change [7] | log2 fold change [8] | log2 fold change [9] | log2 fold change [10] |
| --- | --- | --- | --- | --- | --- | --- | --- | --- | --- | --- |
| DHX32 (UniProt Q7L7V1) | -0.083 | -0.091 | 0.098 | -0.052 | – | 0.013 | 0.038 | -0.145 | 0.044 | 0.036 |
| CHFR (UniProt Q96EP1) | -0.011 | 0.179 | 0.066 | -0.068 | – | -0.027 | 0.257 | -0.023 | -0.013 | -0.011 |
| DAZAP1 (UniProt Q96EP5) | -0.017 | 0.008 | 0.03 | 0.023 | 0.026 | 0.017 | -0.047 | 0.02 | -0.004 | 0.012 |
| DENND4A isoform 2 (UniProt Q7Z401) | 0.023 | -0.021 | -0.015 | 0.007 | -0.045 | 0.002 | -0.041 | 0.002 | 0.012 | 0.017 |
| CSNK2B (UniProt P67870) | 0.045 | -0.107 | -0.039 | 0.151 | 0.33 (active) | -0.012 | 0.198 | 0.145 | 0.041 | 0.021 |
| CMIP (UniProt Q8IY22) | 0.003 | 0.05 | -0.008 | 0.055 | 0.035 | 0.023 | -0.067 | -0.001 | -0.023 | -0.011 |
| DENND1B (UniProt Q6P3S1) | -0.08 | 0.153 | -0.13 | 0.04 | 0.19 | 0.019 | 0.007 | – | – | 0.014 |
| CKS1B (UniProt P61024) | -0.058 | -0.097 | -0.037 | 0.042 | 0.008 | 0.121 | 0.092 | 0.038 | -0.012 | -0.018 |
| DNAJC24 (UniProt Q6P3W2) | 0.034 | -0.069 | 0.021 | 0.011 | – | 0.016 | 0.081 | 0.01 | 0.01 | -0.055 |
| DICER1 (UniProt Q9UPY3) | 0.013 | -0.088 | -0.056 | -0.023 | -0.027 | 0.03 | -0.025 | -0.064 | -0.042 | -0.016 |
| COG5 isoform 2 (UniProt Q9UP83) | 0.073 | 0.016 | -0.044 | 0.001 | -0.004 | 0.019 | 0.031 | 0.019 | 0.043 | -0.001 |
| COG2 (UniProt Q14746) | 0.009 | 0.036 | -0.021 | -0.022 | -0.032 | -0.017 | -0.001 | 0.011 | 0.031 | 0.03 |
| DENND6A (UniProt Q8IWF6) | -0.019 | 0.232 | 0.004 | 0.073 | 0.048 | 0.024 | 0.003 | 0.029 | 0.083 | 0.025 |
| COX7B (UniProt P24311) | -0.024 | 0.026 | 0.009 | -0.011 | – | -0.003 | 0.022 | -0.085 | 0.022 | 0.025 |
| CLASP1 (UniProt Q7Z460) | 0.042 | 0.082 | -0.029 | -0.022 | 0.01 | 0.026 | -0.041 | -0.035 | 0.02 | 0.029 |
